Experiment in all cases: DAPPL (digital affinity profiling via proximity ligation, sequencing); 10 mM Tris-HCl pH 7.5, 50 mM NaCl, 1 mM DTT, 4% glycerol, room temperature, 30 min; GST-TFs on glutathione beads, 16-mer random dsDNA library, 0.1% formaldehyde crosslink after washing; high values mean tight binding
What all share (settings): protein: recombinant; tags: N-terminal GST; dsDNA, one strand shown

One assay concerns the target T1, FLI1 (Homo sapiens, UniProt Q01543 1-452).
T1 sequence: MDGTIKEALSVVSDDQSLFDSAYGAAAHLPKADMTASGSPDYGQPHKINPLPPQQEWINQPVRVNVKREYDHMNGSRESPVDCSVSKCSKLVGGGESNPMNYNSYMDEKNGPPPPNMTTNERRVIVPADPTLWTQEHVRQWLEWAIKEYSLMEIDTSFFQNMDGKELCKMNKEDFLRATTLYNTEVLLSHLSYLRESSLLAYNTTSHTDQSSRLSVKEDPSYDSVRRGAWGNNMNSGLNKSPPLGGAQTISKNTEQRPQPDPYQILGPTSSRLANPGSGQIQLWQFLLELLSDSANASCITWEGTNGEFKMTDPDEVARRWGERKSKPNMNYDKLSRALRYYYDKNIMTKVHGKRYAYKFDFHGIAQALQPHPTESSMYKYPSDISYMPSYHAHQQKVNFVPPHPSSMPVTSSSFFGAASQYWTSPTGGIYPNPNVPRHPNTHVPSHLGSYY
The essentials: (§1)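 Each value of binding signal is a hexamer's read frequency for a factor divided by the same hexamer's frequency in the tag-only sample. Barcoded, bead-captured GST fusions of human transcription factors made in yeast were pooled with that sample and incubated with 200 nmole of a random double-stranded 16-mer DNA library in Tris/NaCl/DTT/glycerol buffer at room temperature for 30 min. Washing, 0.1% formaldehyde crosslinking, proximity ligation, PCR and Illumina NextSeq500 sequencing followed.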

In a further assay the target is T2, ERG (Homo sapiens, UniProt P11308 1-479).
T2 sequence: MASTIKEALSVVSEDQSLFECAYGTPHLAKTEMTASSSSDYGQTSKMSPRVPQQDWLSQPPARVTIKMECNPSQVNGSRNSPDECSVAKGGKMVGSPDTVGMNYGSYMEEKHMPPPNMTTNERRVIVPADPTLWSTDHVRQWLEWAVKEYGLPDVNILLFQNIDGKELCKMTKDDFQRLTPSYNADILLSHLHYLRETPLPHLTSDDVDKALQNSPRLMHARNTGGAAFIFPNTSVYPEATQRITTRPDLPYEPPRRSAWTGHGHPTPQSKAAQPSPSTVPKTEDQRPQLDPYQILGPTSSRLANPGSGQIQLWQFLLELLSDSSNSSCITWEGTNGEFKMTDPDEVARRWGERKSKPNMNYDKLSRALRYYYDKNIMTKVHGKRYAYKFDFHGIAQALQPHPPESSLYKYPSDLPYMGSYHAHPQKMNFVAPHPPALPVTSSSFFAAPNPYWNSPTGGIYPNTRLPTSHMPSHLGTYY
The essentials: as §1

The target of another assay is SPI1 (Homo sapiens, UniProt P17947 1-270). The method in brief:
as §1

The next assay deals with T3, ELK3 (Homo sapiens, UniProt P41970 1-407).
T3 sequence: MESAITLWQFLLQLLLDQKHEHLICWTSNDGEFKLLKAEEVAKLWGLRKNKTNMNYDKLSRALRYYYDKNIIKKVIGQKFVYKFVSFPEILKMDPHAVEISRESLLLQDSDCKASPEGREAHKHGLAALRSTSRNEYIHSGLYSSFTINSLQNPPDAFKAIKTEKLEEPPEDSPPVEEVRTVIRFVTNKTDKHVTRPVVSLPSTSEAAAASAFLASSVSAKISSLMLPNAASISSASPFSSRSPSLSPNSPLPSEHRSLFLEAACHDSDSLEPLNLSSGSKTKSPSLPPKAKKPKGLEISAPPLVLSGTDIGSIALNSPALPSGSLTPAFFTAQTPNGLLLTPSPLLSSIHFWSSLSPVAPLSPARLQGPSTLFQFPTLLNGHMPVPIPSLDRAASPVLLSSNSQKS
The method in brief:
as §1

The target of a further assay is T4, SPIC (Homo sapiens, UniProt Q8N5J4 1-248).
T4 sequence: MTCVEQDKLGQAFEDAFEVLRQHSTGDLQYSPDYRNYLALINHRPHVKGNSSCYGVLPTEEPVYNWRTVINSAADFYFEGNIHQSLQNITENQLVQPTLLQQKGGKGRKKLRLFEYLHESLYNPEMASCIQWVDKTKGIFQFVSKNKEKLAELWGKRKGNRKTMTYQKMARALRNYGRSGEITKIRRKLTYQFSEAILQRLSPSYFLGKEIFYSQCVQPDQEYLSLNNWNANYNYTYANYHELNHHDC
The method in brief: as §1

The next assay has as its target ELF4 (Homo sapiens, UniProt Q99607 1-663). The essentials:
as §1

The next assay addresses T5, ELF3 (Homo sapiens, UniProt P78545 1-371).
T5 sequence: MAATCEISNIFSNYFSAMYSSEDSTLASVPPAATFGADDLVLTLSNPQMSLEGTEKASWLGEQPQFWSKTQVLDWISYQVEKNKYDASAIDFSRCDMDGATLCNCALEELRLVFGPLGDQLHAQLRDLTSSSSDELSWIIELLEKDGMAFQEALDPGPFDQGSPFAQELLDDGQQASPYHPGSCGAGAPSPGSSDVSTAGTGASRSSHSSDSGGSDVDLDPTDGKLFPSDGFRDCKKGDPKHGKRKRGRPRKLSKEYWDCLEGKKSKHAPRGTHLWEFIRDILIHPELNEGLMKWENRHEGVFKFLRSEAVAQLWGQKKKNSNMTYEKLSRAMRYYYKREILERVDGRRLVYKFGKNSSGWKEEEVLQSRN
The essentials: as §1

In a further assay the target is ETV1 (Homo sapiens, UniProt P50549 1-477). The essentials: as §1
ETV1, sequence (P50549 whole entry): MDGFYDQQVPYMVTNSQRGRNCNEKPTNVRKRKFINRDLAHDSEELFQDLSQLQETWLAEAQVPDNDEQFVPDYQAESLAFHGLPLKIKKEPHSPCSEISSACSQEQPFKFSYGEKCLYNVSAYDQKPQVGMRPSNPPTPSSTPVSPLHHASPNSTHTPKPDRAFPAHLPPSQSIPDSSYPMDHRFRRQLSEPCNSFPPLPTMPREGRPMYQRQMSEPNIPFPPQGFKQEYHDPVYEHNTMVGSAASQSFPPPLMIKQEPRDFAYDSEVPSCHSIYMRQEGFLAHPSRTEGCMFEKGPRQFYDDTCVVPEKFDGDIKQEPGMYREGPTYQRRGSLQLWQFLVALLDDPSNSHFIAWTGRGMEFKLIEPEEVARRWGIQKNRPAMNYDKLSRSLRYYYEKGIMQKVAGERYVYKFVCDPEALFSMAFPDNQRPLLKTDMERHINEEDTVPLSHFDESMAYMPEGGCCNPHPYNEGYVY
The target in the next assay is T6, ETV3L (Homo sapiens, UniProt Q6ZN32 1-361).
T6 sequence: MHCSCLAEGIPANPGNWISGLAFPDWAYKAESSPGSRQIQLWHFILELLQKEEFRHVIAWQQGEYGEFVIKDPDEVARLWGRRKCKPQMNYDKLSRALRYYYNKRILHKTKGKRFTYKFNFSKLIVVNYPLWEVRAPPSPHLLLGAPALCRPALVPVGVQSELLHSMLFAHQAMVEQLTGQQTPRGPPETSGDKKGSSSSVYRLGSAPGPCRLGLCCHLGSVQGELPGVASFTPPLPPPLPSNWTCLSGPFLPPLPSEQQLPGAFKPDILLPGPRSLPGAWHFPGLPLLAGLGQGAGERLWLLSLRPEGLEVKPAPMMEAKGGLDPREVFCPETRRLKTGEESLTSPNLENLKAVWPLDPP
The method in brief: as §1

A further assay has as its target T7, ETS2 (Homo sapiens, UniProt P15036 1-469).
T7 sequence: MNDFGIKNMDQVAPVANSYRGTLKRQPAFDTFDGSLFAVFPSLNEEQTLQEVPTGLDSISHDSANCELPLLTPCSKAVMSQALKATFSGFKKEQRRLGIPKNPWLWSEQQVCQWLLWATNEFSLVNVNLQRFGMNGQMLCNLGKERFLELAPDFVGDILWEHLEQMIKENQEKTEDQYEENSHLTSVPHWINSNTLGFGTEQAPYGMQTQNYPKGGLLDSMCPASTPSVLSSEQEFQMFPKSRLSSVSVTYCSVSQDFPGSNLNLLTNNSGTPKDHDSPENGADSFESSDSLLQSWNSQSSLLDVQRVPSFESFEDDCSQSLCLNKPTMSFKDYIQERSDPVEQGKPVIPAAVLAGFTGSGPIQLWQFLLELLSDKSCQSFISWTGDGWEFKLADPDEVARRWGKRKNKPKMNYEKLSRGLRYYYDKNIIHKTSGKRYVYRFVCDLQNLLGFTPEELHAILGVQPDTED
The method in brief:
as §1

Another assay has as its target T8, SPDEF (Homo sapiens, UniProt O95238 1-335).
T8 sequence: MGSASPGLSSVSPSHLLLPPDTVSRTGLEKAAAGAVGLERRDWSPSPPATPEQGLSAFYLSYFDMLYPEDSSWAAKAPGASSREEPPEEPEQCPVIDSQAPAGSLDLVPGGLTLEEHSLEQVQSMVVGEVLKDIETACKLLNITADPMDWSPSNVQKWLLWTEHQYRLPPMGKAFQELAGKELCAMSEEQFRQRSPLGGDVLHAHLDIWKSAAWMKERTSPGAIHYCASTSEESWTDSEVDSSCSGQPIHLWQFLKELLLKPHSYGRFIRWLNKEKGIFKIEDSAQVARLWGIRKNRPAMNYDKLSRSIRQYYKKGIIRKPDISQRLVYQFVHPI
The method in brief:
as §1

Another assay concerns the target T9, ELF5 (Homo sapiens, UniProt Q9UKW6-2 1-255).
T9 sequence: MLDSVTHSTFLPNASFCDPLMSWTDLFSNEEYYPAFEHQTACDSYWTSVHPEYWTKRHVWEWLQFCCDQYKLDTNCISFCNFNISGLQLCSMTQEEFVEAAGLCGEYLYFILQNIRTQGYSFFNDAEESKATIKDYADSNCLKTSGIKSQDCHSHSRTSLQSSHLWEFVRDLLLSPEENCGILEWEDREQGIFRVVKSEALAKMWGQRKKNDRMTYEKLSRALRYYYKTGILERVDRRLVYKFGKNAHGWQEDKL
The method in brief:
as §1

A further assay deals with T10, ETV3 (Homo sapiens, UniProt P41162-2 1-143).
T10 sequence: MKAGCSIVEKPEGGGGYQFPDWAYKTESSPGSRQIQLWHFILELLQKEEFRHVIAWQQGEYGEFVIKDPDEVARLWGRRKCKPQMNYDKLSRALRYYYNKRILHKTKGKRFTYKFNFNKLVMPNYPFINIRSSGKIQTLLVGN
The method in brief: as §1

ELF4, sequence (Q99607 whole entry): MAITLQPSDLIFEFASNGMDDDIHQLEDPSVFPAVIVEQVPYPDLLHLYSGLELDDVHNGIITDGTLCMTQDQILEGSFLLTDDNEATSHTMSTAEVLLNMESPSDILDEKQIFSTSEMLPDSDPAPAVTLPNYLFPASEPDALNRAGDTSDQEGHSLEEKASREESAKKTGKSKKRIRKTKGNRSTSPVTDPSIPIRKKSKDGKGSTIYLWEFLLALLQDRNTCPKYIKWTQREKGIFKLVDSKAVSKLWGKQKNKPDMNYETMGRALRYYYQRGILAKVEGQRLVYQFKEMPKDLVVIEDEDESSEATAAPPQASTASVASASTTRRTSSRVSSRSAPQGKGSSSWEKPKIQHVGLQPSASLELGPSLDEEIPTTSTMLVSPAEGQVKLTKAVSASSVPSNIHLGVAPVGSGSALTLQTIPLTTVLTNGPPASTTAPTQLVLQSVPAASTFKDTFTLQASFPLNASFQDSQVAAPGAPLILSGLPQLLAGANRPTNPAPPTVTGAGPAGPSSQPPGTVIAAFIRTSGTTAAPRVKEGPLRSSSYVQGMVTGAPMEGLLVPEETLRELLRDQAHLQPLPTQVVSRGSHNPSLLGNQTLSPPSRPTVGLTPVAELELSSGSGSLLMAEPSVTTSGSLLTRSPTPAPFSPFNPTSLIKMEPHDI

Turning to GATACA, the binding signal is 1.03 fold enrichment (6-mer frequency, TF over GST control) in the assay with FLI1; 1.03 fold enrichment (6-mer frequency, TF over GST control) with ERG; 1.01 fold enrichment (6-mer frequency, TF over GST control) with SPI1; 1.03 fold enrichment (6-mer frequency, TF over GST control) with ELK3; 1.07 fold enrichment (6-mer frequency, TF over GST control) in the assay with SPIC; 1.08 fold enrichment (6-mer frequency, TF over GST control) with ELF4. Also, the binding signal with ELF3 was 1.08 fold enrichment (6-mer frequency, TF over GST control); in the assay with ETV1, 1.06 fold enrichment (6-mer frequency, TF over GST control); with ETV3L, 1.05 fold enrichment (6-mer frequency, TF over GST control); in the assay with ETS2, 1.05 fold enrichment (6-mer frequency, TF over GST control); with SPDEF it was 1.24 fold enrichment (6-mer frequency, TF over GST control); with ELF5, 1 fold enrichment (6-mer frequency, TF over GST control). For the same sequence, the binding signal with ETV3 is 1.01 fold enrichment (6-mer frequency, TF over GST control).

These data come from article PMC7862700, “An all-to-all approach to the identification of sequence-specific readers for epigenetic DNA modifications on cytosine”.
